SMILES strings stand for the structures. Among all 220,000 compounds or so, about 2,400 (1.1%) were called active. This is one part of a sample in which actives are shown more often than they occur. A number with no mark means an inactive call.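 Rule for the calls: active = inhibition above a per-campaign cutoff, the mean inhibition of all tested compounds plus 3 SD (cut at about 27% in these data); inactive = the rest.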

The assay is described as follows: parental Ba/F3 cell viability inhibition, counter-screen for JAK2V617F inhibitor project, murine pro-B, CellTiter-Glo luminescence (AID 1486).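 Note: 0% = DMSO wells and 100% = JAK Inhibitor I control wells.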 The settings on record: CellTiter-Glo ATP luminescence, at 5.6 µM, stronger effect = higher value.
Regarding `Cc1ccc(OC(=O)c2c(C)nn(-c3ccccc3)c2C)cc1`, the inhibition (as a rule, the relative decrease from the control value, in per cent) was -2.11%. For the compound `COc1ccc(-c2csc(-c3cccs3)n2)cc1OC`, the inhibition was 6.08%. Take `O=C(c1cncc(Br)c1)N1CCN(c2ccc([N+](=O)[O-])cc2)CC1`: the inhibition was 6.79%. Next, `O=C(CCCn1c(SCC(=O)c2ccc(F)cc2)nc2ccccc2c1=O)NCc1ccco1`: 4.54%; `CC12CCC(C(=O)N(NC(=O)c3ccccc3O)C1=O)C2(C)C` (configuration not stated): 8.25%. With `Cc1nc2ccccc2nc(=O)c1NNc1ccc([N+](=O)[O-])cc1`, the inhibition was 4.24%. As to `O=C(Cn1c(COc2ccccc2)nc2ccccc21)Nc1cc(Cl)c(Cl)cc1Cl`, the inhibition was 2.68%. The figure for `O=C(Cn1cnc2ccccc21)N/N=C/c1ccco1` is 1.87%.

As to `Nc1nc(Sc2ncccc2[N+](=O)[O-])n[nH]1`, the inhibition was -0.31%. On to `CC(NC(=S)Nc1ccccc1)C(c1cccs1)N1CCOCC1` (configuration not stated), for which the inhibition was -4.02%. For the compound `C[C@@H]1C[C@@H]2O[C@H]2/C=C\C=C\C(=O)Cc2c(Cl)c(O)cc(O)c2C(=O)O1`, the inhibition was 104% (active).

Consider `CCOC(=O)N1CCN(S(=O)(=O)c2ccc(C(=O)Nc3ccc(F)cc3F)cc2)CC1`, for which the inhibition is 53.5% (active). For the compound `O=C1CCCC(O)=C1C=NCCc1ccccc1`, the inhibition is 42.9% (active). On to `CC#CC[N+](C)(C)CCCCCC`, for which the inhibition is 43.8% (active). For `O=C(c1ccc(Cl)cc1)N1N=C(c2ccccn2)CC1(O)C(F)(F)F` (configuration not stated), the inhibition is 0.67%.

For the compound `CC1(C)CC(=O)C=C(N2CCCC2)C1`, the inhibition is -2.25%. Consider `CCCCNS(=O)(=O)c1ccc(S(=O)(=O)n2cnc3ccccc32)cc1`, for which the inhibition was 1.68%. Next, `Cc1ccc(NC(=O)Cn2nc(C)c3ccccc3c2=O)c(C)c1`: 4.31%; `CC(C)Nc1nnc(SCC(=O)/C=C2\N(C)c3ccccc3C2(C)C)s1`: 0.74%; `Cc1ccc(OCC(=O)N/N=C\c2ccco2)c(C)c1`: -2.78%. For `COc1ccc(S(=O)(=O)NCC2CCCN(C(=O)c3occc3C)C2)cc1` (configuration not stated), the inhibition is 7.62%. Regarding `CCOC(=O)c1ccc(NNC(C)=O)c([N+](=O)[O-])c1`, the inhibition was -0.42%. The figure for `Cc1c(Cl)c([N+](=O)[O-])nn1CC(=O)NCC1CCCO1` (configuration not stated) is -0.44%; for `Cc1cc(Nc2ccc(Cl)cc2)nc(N2CCOCC2)n1` it is -1.08%; for `COc1ccc(-n2c(SCC(=O)NCc3ccco3)nnc2-c2c[nH]c3ccccc23)cc1` it is 7.39%. Turning to `COC(=O)Nc1nc2ccc(Sc3ccccc3)cc2[nH]1`, the inhibition was 76% (active). Regarding `CCc1ccc(Oc2nc([N+](=O)[O-])nn2C)cc1`, the inhibition is -0.05%.

With `CCOC(=O)C1=C(C)NC(=S)NC1c1cccs1` (configuration not stated), the inhibition is 3.93%. Take `CCOC(=O)c1cc(-c2ccc(F)cc2)n(CC(=O)NCc2ccccn2)c1C`: the inhibition was 5.17%. With `O=c1c2ccccc2nc2n1C(CSc1ccc(F)cc1)CN2` (configuration not stated), the inhibition was 3.79%.

In the case of `COc1ccc(-c2cc(C(F)(F)F)nc(S(C)(=O)=O)n2)cc1OC`, the inhibition was 32.3% (active). Turning to `Cc1cc(NC(=O)CSc2nc3cc(Cl)ccc3c(=O)n2Cc2ccco2)no1`, the inhibition was 8.02%.

In the case of `CCN1/C(=C\c2ccc3ccccc3[n+]2CC)Sc2cc(C)ccc21`, the inhibition was 88.7% (active). Take `NS(=O)(=O)c1ccc(NC(=O)COC(=O)c2ccc(Cl)nc2)cc1`: the inhibition was 4.09%. For `CC(=O)c1sc(NC(=O)c2cccc3ccccc23)nc1C`, the inhibition is 4.12%. Turning to `Cc1cc(CNC(=O)c2cccc([N+](=O)[O-])c2)c2ccccc2n1`, the inhibition was -2.87%. `COc1cc(/C=N\Nc2ccc([N+](=O)[O-])cn2)ccc1OCC(=O)O`: the inhibition was 10.2%. Take `CN(C)C(=O)c1cccn(Cc2cccc(C(F)(F)F)c2)c1=O`: the inhibition is 1.53%.

Consider `Cc1nc2ccc(C(=O)O)cc2[nH]1`, for which the inhibition was -0.24%.

On to `N#CC1=C(N)Oc2[nH]c(=S)[nH]c(=O)c2C12C(=O)Nc1ccccc12` (configuration not stated), for which the inhibition is 1.28%. Regarding `N#C/C(=C\c1ccc(N2CCOCC2)o1)C(=O)N1CCOCC1`, the inhibition is 4.08%.

As to `Cc1cc(C)c(NC(=O)CN2CCOCCOCCOCCOCC2)c(C)c1`, the inhibition is 2.62%. As to `COC(=O)c1noc(C)c1-c1ccnn1C(=O)c1ccc(Cl)cc1`, the inhibition was -1.68%. Take `CCCCN(C(=O)c1ccc(OC(F)(F)F)cc1)c1c(N)n(CCC)c(=O)[nH]c1=O`: the inhibition is 3.34%. Consider `N=C1/C(=C/c2cccn2-c2cccc([N+](=O)[O-])c2)C(=O)N=C2SC=CN12`, for which the inhibition is 3.29%. Take `CN(CC(=O)Nc1cccc(F)c1)CC(=O)Nc1cccc([N+](=O)[O-])c1`: the inhibition was 3.37%. As to `CC(C)(C)C(=O)OCc1nc(-c2ccc(O)c(O)c2)cs1`, the inhibition was 55.4% (active).

As to `C=CCNC(=S)N/N=C/c1ccc(C)s1`, the inhibition is -10.6%. The figure for `Cc1cc(N/N=C\c2ccc(Br)cc2)nc(-n2nc(C)cc2C)n1` is 0.24%.

Regarding `CN(C)CCCNC(=O)/C=C/c1ccc(OCc2c(F)cccc2Cl)cc1`, the inhibition was 7.63%. As for `COc1ccc(NC(=O)/C(Cl)=C(/Cl)S(=O)Cc2ccc(C)cc2)cn1` (configuration not stated), the inhibition was 103% (active).

In the case of `Cc1cccc(NC(=S)N2CCCC(c3nc4ccccc4[nH]3)C2)c1` (configuration not stated), the inhibition is 5.36%. With `COCc1cc(=O)oc2cc(NS(=O)(=O)c3ccc(C)cc3)ccc12`, the inhibition was -1.36%.

As for `CSC(=S)N/N=C/c1c[nH]c2ccccc12`, the inhibition is 3.36%. For the compound `COc1ccc(C(=O)NN(C)c2nc(-c3ccccc3)cc(C)c2S(C)(=O)=O)cc1`, the inhibition was 6.2%.

As for `COc1ccc(C2C=C(c3ccc(Br)cc3)Nc3nc(NS(C)(=O)=O)nn32)cc1` (configuration not stated), the inhibition is -0.92%. For `O=C(O)c1ccn(COc2ccc(Br)cc2)n1`, the inhibition was 6.73%.

As for `Cc1cc(C)n(-c2nnc(C)n2NC(=O)c2cccc(Cl)c2)n1`, the inhibition was -0.31%. In the case of `O=c1cc(-c2ccccc2)[nH]c2cc(F)ccc12`, the inhibition was 72.4% (active). Take `Oc1c(C(c2ccccn2)N2CCOCC2)ccc2cccnc12` (configuration not stated): the inhibition was 2.22%.

With `O=C(Nc1ccc(CSc2ccccc2)cc1)c1ccc(CN2CCOCC2)cc1`, the inhibition was 6.68%.

Take `O=C1CCCN1CCCNc1ncnc2c1[nH]c1ccccc12`: the inhibition is 2.08%.

(Values after PubChem BioAssay AID1486 (The Scripps Research Institute Molecular Screening Center, 2009).)
